Measured values taken from PubChem BioAssay AID811 (The Scripps Research Institute Molecular Screening Center, 2007).
Out of some 16,000 compounds screened, about 10 (0.06%) were called active. No stated cut-off is given here; in the data, active means inhibition above about 45%; inactive means the rest. Many of the other results were omitted from the sample, so actives are more common in it than they were.

These compounds were tested against Toll-like receptor 4 (Homo sapiens) (UniProt O00206) (assay: blocks binding of human TLR4 to MyD88 (AID 811)). Conditions: Cell-based TLR4-MyD88 binding inhibition assay; at 10 µM; hits give high values.
Toll-like receptor 4 (Homo sapiens), sequence (O00206 whole entry, looked up): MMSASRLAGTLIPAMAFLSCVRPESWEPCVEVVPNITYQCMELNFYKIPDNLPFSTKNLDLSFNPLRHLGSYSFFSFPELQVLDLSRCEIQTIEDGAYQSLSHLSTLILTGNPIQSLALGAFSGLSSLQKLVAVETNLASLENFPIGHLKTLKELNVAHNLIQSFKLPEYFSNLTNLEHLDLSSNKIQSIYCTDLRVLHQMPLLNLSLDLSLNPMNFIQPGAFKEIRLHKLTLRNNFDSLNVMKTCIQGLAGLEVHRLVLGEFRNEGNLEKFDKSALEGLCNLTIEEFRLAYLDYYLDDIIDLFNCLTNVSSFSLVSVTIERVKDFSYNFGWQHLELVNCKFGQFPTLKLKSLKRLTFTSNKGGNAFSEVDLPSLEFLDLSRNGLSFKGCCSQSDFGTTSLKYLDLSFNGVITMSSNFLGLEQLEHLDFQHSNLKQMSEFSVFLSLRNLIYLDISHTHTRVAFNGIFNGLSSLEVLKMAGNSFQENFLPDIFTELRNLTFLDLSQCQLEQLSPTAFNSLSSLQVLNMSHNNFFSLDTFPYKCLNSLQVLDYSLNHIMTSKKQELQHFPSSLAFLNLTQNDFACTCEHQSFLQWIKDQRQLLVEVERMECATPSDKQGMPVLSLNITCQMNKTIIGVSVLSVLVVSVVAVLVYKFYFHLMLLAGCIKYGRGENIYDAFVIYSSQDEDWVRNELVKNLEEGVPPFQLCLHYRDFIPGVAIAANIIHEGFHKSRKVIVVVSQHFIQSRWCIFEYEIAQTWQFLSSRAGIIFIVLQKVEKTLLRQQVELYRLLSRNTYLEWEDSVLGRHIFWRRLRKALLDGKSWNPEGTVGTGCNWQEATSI

inhibition, inactive:
CC1(C)CCc2cc(-c3ccnc(SCC(=O)c4ccccc4)n3)ccc2O1 -13.2%, Cn1cccc1-c1n[nH]c(=S)n1-c1ccc(Cl)cc1Cl 9.51%, Cc1cc(C)nc(N/C=C(\C#N)S(=O)(=O)c2ccc(Cl)cc2)n1 -13%, N/C(=N\S(=O)(=O)c1ccc(Cl)cc1)N1CCOCC1 -3.11%, Cc1c(S(=O)(=O)c2ccc(Cl)cc2)csc1C(=O)Nc1ccc2c(c1)OCCO2 -2.01%, O=S(=O)(CCSc1ccc(C(F)(F)F)cn1)CCSc1ccc(C(F)(F)F)cn1 2.94%, O=C(OCc1ccco1)c1cnc(Nc2ccc(OC(F)(F)F)cc2)nc1C(F)(F)F 11.4%, CN(C)C(=S)Nc1ccc(Br)cc1Cl -2.8%, CSc1nc(N)c2ccccc2n1 -9.58%, CSc1ccc(C(F)(F)F)cc1C(=O)/C=C/N(C)C -5.34%, COC(=O)CCN1CCc2cc(N=Nc3ccc(C(F)(F)F)cc3)ccc21 3.28%, O=[N+]([O-])c1ccc2c(c1)CCN2S(=O)(=O)c1ccccc1 -5.05%, CC(C)S(=O)(=O)/C(C#N)=C/NN1CCOCC1 -3.92%, O=C1CCN(Cc2ccccc2)C(=O)N1c1ccc2c(c1)CCO2 -14.4%, CS/C(=N\S(=O)(=O)c1ccccc1)NNc1ccccc1 -1.96%, Cc1noc(C)c1S(=O)(=O)Nc1cc(C(F)(F)F)ccc1N1CCOCC1 3.25%, Cc1nc(C(=O)NNC(=S)Nc2ccccc2C(F)(F)F)cs1 -3.73%, N#Cc1nc(-c2ccccc2)c(-c2ccccc2)nc1C#N 9.3%, Cc1cccc(-c2noc(NC(=O)O/N=C/c3ccccc3)n2)c1 5.92%, O=C(Nc1ccccc1C(=O)NCc1c(F)cccc1Cl)c1ccccc1Cl 2.65%, C/C(=N\NC(N)=S)c1csc(-c2ccccc2)n1 -3.92%, O=C(Oc1ccc(Cl)cc1)c1snnc1-c1ccccc1 -12.5%, C=CCn1c(SCC(=O)Nc2nnc(-c3cccs3)s2)nnc1-c1ccco1 -3.96%, CCOC(=O)c1cnc2c(S(=O)(=O)C(C)C)csc2c1Sc1cccc(Cl)c1 -1.87%, O=C(/C=C/c1cccc2ccccc12)N1CCCCC1 2.1%, O=C(O)CCC(=O)Nc1ccccc1 0.27%, O=C(CCSc1nc2ccccc2o1)N1CCc2cc([N+](=O)[O-])ccc21 -4.41%, COc1ccc(-c2csc(-c3cc(C)on3)n2)cc1 7.05%, Fc1cccc(Cl)c1CSc1nccn1-c1cccnc1 5.59%, COC(=O)c1cnc(Oc2ccc(N)cc2)cc1C(F)(F)F -9.53%, O=c1cc(-c2ccccc2)sc2ccc(Cl)cc12 5.03%, O/N=C/c1sccc1Oc1ccccc1 0.35%, O=[N+]([O-])c1ccc(C2CC2(Br)Br)cc1 (stereo not given) 11.1%, CCOC(=O)c1ccc2nc(C(F)(F)F)cc(N3CCN(Cc4ccccc4)CC3)c2c1 3.69%, N#Cc1nccnc1N1CCN(c2ccccc2)CC1 10.5%
